# Measured values taken from PubChem BioAssay (NCATS).
# A number with no mark means an inactive call. Results filed as inconclusive are left out. Active and inactive are the calls of the source. Unless noted, calls come from the whole dose curve; as a rule, active = well fitted curve in either direction with a large enough effect (not every such curve was filed as active); inconclusive = small, poorly fitted or top-dose-only effect, or another doubt; inactive = flat fitted curve, though single readings scatter.
# How the values were obtained:
# [1] = biological target: Lysosomal acid glucosylceramidase (Homo sapiens) (UniProt P04062); assay: Glucocerebrosidase-p2 (AID 348; in the data active = potency below about 10 µM; note: potency is the fitted concentration of half-maximal effect); conditions: purified GBA, blue fluorogenic substrate, 40 min
# Method in brief: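 Normal human glucocerebrosidase (0.2 nM) with blue fluorogenic substrate (80 uM final) in citrate/phosphate pH 5.9 with 10mM sodium taurocholate, 0.01% tween-20; 40 min RT, NaOH/glycine stop; fluorescence Ex 365/Em 440; AC50 from a titration from 0.6 nM upwards.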
# [2] = AP1 Signaling Pathway (AID 357); conditions: ME-180 AP-1-bla reporter, EGF-induced, beta-lactamase ratio, 5 h; at 7.69 µM (top of the series) unless noted;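 note: ME-180 reporter cells stimulated with EGF at its EC50 level; % is set by controls: 0 for no effect and ±100 for the full control effect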
# Method in brief: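 First, ME-180 AP-1-bla cells were cultured overnight at 37 °C in low-serum Opti-MEM. Next, titrated compounds with EC50 EGF were incubated 5 hours. Finally, CCF4 was added for 2.5 hours and the 460/530 nm ratio recorded.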
# [3] = biological target: Cytochrome P450 1A2 (Homo sapiens) (UniProt P05177); assay: p450-cyp1a2 (AID 410; calls by dose curve; note: potency is the fitted concentration of half-maximal effect;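 for activity change, negative = inhibition: -100% = full effect of reference inhibitor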); conditions: recombinant CYP1A2, luciferin-ME demethylation, luminescence; series mostly up to 11.4 µM
# Method in brief: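 20nM CYP1A2, 100uM Luciferin-ME (=Km), 100mM KPO4; cpd 10 min RT; +NADPH regen, 60 min RT; stop/detect 20 min; luminescence. Normalized to furafylline 57 uM = full inhibition.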
# [4] = NFAT Signaling Pathway (AID 444); conditions: Jurkat NFAT-bla M1, carbachol, beta-lactamase ratio, 5 h; at 7.69 µM (top of the series) unless noted;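 note: carbachol stimulus at about its EC50 of 1 µM final; % is set by controls: 0 for no effect and ±100 for the full control effect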
# Method in brief: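 Jurkat cells carrying an NFAT-driven β-lactamase reporter and co-transfected muscarinic M1 receptor were treated with compound plus carbachol (1 uM final, an EC50 level) for 5 h at 37 °C. CCF4 loading followed for 1 h at RT; 460/530 nm ratio gave %activity.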
# [5] = Stat Signaling Pathway (AID 446); conditions: ME-180 (cervical carcinoma) SIE beta-lactamase reporter, IL-6 stimulated, 5 h; at 7.69 µM (top of the series) unless noted;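 note: ME-180 cervical cancer cells given 40 pM IL-6 alongside compound; SIE-controlled beta-lactamase reporter measured as 460/530 nm FRET emission ratio; % is set by controls: 0 for no effect and ±100 for the full control effect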
# Method in brief: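 Compound effects on IL-6-induced STAT reporter activity were measured in ME-180 cells. After overnight culture, cells were co-treated with 40 pM IL-6 for 5 hrs before beta-lactamase substrate loading at room temperature.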
# [6] = biological target: Glucocorticoid receptor (Homo sapiens) (UniProt P04150); assay: GR-GFP Redistribution (AID 450;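 active = compounds whose dose series gives a full or clear partial fitted curve of increased nuclear translocation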; note: potency is the fitted concentration of half-maximal effect); conditions: U2OS GR-GFP nuclear translocation, laser cytometry, 2 h
# [7] = biological target: Glucocorticoid receptor (Homo sapiens) (UniProt P04150); assay: GR-EFC Redistribution (AID 451; calls by dose curve; note: potency is the fitted concentration of half-maximal effect); conditions: CHO-K1 GR-EFC translocation, beta-gal luminescence, 2 h
# Method in brief: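 CHO-K1 cells stably expressing nuclear-localized β-gal enzyme acceptor and GR fused C-terminally to the enzyme donor fragment; ligand-driven nuclear translocation restores β-gal by complementation. Compounds titrated up to 46 uM final, 2 h at 37 °C; luminescence read.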
# [8] = biological target: Mitogen-activated protein kinase 10 (Mus musculus) (UniProt Q61831); assay: JNK3 AlphaScreen Assay (AID 530); conditions: JNK3 lysate, c-Jun phosphorylation; series mostly up to 11.4 µM;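 note: kinase came from lysate of stimulated human HepG2 cells; signal reports phosphorylation of biotinylated GST-cJun 1-79 at Ser73 with 10 µM ATP; % is set by controls: 0 for no effect and ±100 for the full control effect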
# Method in brief: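 Biotinylated GST-cJun(1-79) served as substrate for JNK3 in HepG2 lysates stimulated with IL-1beta and TNF-alpha. ATP was 10 uM final, pH 7.6. Ser73 phosphorylation was quantified by AlphaScreen (680 nm excitation).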
# [9] = biological target: 3',5'-cyclic-AMP phosphodiesterase 4B (Homo sapiens) (UniProt Q07343); assay: qHTS Assay for Inhibitors of PDE-IV (AID 607; active = well fitted activation curve with a large enough effect in the main read-out, with a control signal flat, not every such curve was filed as active; note: % of control where 0% means no effect); conditions: HEK293 ACTOne CNG channel cells, membrane potential fluorescence; series mostly up to 22.9 µM
# Method in brief: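 ACTOne HEK293 cells carry a modified cAMP-gated CNG channel and express endogenous PDE4; plated 1000 cells/well, compounds up to 22.9 uM final. Membrane-potential dye fluorescence (ex 535/em 590) was read; parental cells received 10 uM forskolin + 100 uM RO 20-1724.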
# [10] = biological target: Cytochrome P450 3A4 (Homo sapiens) (UniProt P08684); assay: qHTS Assay for Activators of Cytochrome P450 3A4 (AID 885; active = well fitted activation curve with a large enough effect; note: nearly all actives have a fitted effect of over 65% in size); conditions: recombinant CYP3A4, Luciferin-PPXE luminescence, 60 min; series mostly up to 11.4 µM
# Method in brief: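 CYP3A4 activity: Luciferin-PPXE O-dealkylation, 25uM substrate, 200mM KPO4, RT throughout. Read-out is luciferase luminescence; higher values reflect activation.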
# Sequence of 3',5'-cyclic-AMP phosphodiesterase 4B (Homo sapiens) (Q07343 whole entry, looked up): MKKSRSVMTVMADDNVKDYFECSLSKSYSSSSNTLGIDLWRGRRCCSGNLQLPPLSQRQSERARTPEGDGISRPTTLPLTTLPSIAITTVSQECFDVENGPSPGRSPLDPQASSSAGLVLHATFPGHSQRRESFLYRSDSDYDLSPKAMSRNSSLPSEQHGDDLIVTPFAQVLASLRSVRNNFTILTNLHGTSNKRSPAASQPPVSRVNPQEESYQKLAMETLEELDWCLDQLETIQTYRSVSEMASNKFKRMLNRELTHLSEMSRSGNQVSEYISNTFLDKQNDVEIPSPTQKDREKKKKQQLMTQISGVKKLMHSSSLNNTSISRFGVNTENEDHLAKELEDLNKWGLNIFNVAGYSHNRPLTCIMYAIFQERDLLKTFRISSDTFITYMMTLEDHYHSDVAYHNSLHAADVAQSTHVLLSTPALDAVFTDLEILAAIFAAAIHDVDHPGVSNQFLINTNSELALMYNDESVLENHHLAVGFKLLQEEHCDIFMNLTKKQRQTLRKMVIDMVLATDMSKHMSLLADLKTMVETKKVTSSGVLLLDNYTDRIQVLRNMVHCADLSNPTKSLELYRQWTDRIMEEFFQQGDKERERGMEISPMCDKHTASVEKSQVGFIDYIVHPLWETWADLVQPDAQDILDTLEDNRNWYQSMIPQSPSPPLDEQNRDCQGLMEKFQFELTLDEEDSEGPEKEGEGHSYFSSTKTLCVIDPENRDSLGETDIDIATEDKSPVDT
# Sequence of Glucocorticoid receptor (Homo sapiens) (P04150 whole entry, looked up, the tested form may be a part): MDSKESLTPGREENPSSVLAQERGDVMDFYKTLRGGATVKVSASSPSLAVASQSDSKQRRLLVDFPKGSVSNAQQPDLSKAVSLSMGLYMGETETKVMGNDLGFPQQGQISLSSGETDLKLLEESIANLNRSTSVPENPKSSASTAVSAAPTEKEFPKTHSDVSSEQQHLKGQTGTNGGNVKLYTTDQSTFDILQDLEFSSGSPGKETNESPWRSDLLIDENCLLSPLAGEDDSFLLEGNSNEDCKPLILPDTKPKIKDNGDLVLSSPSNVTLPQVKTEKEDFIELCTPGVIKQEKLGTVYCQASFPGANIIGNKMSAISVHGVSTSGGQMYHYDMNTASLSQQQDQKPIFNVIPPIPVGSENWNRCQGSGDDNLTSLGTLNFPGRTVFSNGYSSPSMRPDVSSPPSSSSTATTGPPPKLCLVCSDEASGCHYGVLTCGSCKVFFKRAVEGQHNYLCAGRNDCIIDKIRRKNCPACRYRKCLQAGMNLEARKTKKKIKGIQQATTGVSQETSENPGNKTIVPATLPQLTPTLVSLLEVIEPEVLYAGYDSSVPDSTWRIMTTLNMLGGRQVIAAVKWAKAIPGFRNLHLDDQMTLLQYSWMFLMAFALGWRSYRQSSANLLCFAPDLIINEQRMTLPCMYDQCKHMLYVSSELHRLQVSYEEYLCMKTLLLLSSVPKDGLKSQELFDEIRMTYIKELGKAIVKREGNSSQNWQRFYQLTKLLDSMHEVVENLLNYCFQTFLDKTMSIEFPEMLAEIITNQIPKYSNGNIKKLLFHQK
# Sequence of Cytochrome P450 1A2 (Homo sapiens) (P05177 whole entry, looked up): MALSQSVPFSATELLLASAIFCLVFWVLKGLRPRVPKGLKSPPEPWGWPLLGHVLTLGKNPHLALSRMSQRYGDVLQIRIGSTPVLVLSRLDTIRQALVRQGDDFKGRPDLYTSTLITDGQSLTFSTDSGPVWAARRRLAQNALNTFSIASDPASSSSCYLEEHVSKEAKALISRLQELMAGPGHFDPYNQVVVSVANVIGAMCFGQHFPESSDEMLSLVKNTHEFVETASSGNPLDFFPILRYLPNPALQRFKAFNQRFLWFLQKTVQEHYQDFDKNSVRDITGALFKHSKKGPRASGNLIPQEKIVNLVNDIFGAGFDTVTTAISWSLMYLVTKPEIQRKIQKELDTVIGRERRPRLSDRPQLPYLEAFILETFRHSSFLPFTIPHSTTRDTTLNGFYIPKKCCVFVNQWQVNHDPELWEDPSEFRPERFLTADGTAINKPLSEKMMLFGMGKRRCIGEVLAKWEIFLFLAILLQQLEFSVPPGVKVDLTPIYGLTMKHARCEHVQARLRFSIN
# Sequence of Cytochrome P450 3A4 (Homo sapiens) (P08684 whole entry, looked up): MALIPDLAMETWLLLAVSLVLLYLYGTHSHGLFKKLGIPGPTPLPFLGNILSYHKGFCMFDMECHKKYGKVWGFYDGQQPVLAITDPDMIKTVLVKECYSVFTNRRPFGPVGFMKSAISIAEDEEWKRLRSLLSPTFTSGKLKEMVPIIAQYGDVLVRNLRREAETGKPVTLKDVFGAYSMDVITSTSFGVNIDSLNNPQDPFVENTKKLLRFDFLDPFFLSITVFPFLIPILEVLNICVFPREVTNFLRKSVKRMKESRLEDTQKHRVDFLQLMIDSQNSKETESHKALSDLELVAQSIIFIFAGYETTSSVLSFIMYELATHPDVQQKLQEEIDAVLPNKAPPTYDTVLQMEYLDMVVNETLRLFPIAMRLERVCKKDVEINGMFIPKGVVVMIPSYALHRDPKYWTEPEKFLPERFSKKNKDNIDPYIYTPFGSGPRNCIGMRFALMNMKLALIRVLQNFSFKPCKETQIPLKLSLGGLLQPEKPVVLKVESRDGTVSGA
# Sequence of Lysosomal acid glucosylceramidase (Homo sapiens) (P04062 whole entry, looked up): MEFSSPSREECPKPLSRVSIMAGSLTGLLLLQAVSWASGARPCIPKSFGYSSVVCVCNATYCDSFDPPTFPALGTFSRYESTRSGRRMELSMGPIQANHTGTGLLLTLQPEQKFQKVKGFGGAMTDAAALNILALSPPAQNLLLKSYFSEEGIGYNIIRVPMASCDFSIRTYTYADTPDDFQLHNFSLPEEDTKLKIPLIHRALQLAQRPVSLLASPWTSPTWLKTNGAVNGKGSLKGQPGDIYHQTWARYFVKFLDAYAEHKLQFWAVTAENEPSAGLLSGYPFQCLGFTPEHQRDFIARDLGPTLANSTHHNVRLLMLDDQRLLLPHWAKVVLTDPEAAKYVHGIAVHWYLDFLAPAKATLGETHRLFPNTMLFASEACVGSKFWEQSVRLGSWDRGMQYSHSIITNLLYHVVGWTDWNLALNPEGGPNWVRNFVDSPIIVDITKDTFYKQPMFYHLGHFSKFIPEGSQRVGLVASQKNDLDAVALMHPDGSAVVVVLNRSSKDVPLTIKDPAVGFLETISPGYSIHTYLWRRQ
Structure (SMILES),Potency [1],"activity change, negative = inhibition [2]",Potency [3],"activity change, negative = inhibition [4]","activity, negative = inhibition [5]",Potency [6],Potency [7],Potency [8],Potency [9],Potency [10],"activity change, negative = inhibition [3]"
Cc1cc(C(=O)CSC(=S)SC(C)(C)C)ccc1Cl,> 11.4 µM,7.67%,1.58 µM (active),-16.2%,-27.2%,> 46 µM,> 9.22 µM,inactive,inactive,inactive,–
COc1ncc2nc(-c3ccc(Cl)cc3)c(=O)n(C[C@H]3CCCO3)c2n1,> 11.4 µM,-1.85%,0.501 µM (active),-7.47%,-9.41%,> 9.22 µM,> 46 µM,inactive,inactive,inactive,–
c1ccc(CSc2nnc3c4ccccc4c4ccccc4c3n2)cc1,> 11.4 µM,6.19%,0.2 µM (active),-12.6%,1.88%,> 46 µM,> 9.22 µM,inactive,inactive,inactive,–
NS(=O)(=O)c1ccc(N=Nc2nc3[nH]c(=O)[nH]c(=O)c3[nH]2)cc1,8.51 µM (active),-5.25%,inactive,13.6%,21.2%,> 46 µM,> 9.22 µM,inactive,inactive,inactive,–
c1cncc(-c2cc(-c3cc(-c4cccnc4)n[nH]3)[nH]n2)c1,> 11.4 µM,4.4%,0.501 µM (active),14%,-1.32%,> 46 µM,> 9.22 µM,inactive,inactive,inactive,–
CC1(CC(=O)O)O[C@H]2CCCCC[C@H]2O1 (stereo not given in full) (tested in a mixture with another compound),> 11.4 µM,8.96%,inactive,-4.93%,5.55%,> 46 µM,> 9.22 µM,inactive,inactive,inactive,–
NCCNS(=O)(=O)c1ccc(N)cc1,> 11.4 µM,3.42%,inactive,-2.06%,3.19%,> 46 µM,> 9.22 µM,inactive,inactive,inactive,–
CC[C@H]1CC[C@H]2[C@@H]3CC=C4C[C@H](OC(C)=O)[C@@H](N)C[C@@]4(C)[C@H]3CC[C@@]12C,> 11.4 µM,8.35%,inactive,8.17%,-1.58%,> 46 µM,> 9.22 µM,inactive,inactive,inactive,–
CN[C@@H](c1ccncc1)[C@@H](NC)c1ccncc1,> 11.4 µM,11.4%,inactive,-1.07%,-0.841%,> 46 µM,> 9.22 µM,inactive,inactive,inactive,–
O=C(O)c1nc2nc(Cl)c(Cl)nc2[nH]1,> 11.4 µM,0.697%,inactive,-0.0714%,2.39%,> 46 µM,> 9.22 µM,inactive,inactive,inactive,–
CN(C)c1ccc(/C=N\NC(=O)c2cnc3ccccc3c2)cc1,> 11.4 µM,-12.8%,1.58 µM (active),1.4%,-7.11%,> 46 µM,> 9.22 µM,inactive,inactive,inactive,–
CC(C)(C)CC(C)(C)c1ccc(O)c(C[N+](C)(C)[O-])c1,> 11.4 µM,0.484%,–,17.3%,0.425%,> 46 µM,> 9.22 µM,inactive,inactive,inactive,-17.9% [at 2.29 µM]
c1nc(NCCc2cnc[nH]2)c2[nH]cnc2n1,> 11.4 µM,3.43%,5.01 µM (active),6.94%,0.609%,> 46 µM,> 9.22 µM,inactive,inactive,inactive,–
O=C1C2=C(Nc3cc([N+](=O)[O-])ccc3N2)O[C@@H]1c1c[nH]c2ccc(COc3ccccc3)cc12,> 11.4 µM,-21.7%,2.51 µM (active),6.34%,0.333%,> 46 µM,> 9.22 µM,inactive,inactive,inactive,–
Cn1c(=O)c2[nH]c(CCS)nc2n(C)c1=O,> 11.4 µM,3.25%,inactive,-18%,3.06%,> 46 µM,> 9.22 µM,inactive,inactive,inactive,–
